In ChEMBL document CHEMBL2218924, “A broad activity screen in support of a chemogenomic map for kinase signalling research and drug discovery” (Biochem J, 2013):

Columns and labels:
[1] = target: T1, Serine/threonine-protein kinase TBK1 (Homo sapiens) (UniProt Q9UHD2); conditions: at 10 µM
T1 sequence (whole entry): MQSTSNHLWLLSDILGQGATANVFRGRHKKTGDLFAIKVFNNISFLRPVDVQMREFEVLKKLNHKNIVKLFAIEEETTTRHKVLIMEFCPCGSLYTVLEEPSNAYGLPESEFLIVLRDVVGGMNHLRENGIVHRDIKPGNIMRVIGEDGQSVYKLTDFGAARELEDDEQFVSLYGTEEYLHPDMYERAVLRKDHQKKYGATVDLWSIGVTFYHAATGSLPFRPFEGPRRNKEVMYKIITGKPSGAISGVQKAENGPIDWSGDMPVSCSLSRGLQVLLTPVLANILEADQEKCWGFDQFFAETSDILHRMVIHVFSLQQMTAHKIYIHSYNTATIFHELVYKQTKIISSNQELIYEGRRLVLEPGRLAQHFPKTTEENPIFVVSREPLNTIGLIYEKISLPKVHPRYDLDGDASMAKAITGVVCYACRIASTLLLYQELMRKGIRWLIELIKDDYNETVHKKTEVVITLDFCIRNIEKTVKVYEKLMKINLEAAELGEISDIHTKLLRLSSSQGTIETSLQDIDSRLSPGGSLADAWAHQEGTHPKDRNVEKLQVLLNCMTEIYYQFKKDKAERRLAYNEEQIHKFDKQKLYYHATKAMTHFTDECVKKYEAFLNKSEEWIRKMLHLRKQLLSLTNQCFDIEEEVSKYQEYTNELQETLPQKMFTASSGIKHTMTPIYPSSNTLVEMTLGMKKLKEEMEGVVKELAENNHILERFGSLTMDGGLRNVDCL

[2] = target: T2, TGF-beta receptor type-1 (Homo sapiens) (UniProt P36897); conditions: at 1 µM
T2 sequence (whole entry): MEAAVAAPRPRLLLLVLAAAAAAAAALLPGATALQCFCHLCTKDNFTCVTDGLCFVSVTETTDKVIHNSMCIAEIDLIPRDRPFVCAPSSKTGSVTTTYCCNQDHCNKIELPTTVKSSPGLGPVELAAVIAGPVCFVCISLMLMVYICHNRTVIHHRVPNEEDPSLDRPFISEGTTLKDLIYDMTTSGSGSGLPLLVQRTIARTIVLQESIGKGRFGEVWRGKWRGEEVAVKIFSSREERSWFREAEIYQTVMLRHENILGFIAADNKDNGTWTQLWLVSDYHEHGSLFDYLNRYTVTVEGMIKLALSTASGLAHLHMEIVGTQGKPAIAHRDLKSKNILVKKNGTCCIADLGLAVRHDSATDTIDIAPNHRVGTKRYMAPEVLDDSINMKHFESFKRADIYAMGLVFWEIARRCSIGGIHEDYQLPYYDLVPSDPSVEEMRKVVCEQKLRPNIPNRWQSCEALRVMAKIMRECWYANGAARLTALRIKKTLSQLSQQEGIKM

[3] = target: T2, TGF-beta receptor type-1 (Homo sapiens); conditions: at 10 µM
[4] = target: Insulin-like growth factor 1 receptor (Homo sapiens) (UniProt P08069); conditions: at 1 µM
[5] = target: Insulin-like growth factor 1 receptor (Homo sapiens) (UniProt P08069); conditions: at 10 µM
[6] = target: T3, Inhibitor of nuclear factor kappa-B kinase subunit alpha (Homo sapiens) (UniProt O15111); conditions: at 1 µM
T3 sequence (whole entry): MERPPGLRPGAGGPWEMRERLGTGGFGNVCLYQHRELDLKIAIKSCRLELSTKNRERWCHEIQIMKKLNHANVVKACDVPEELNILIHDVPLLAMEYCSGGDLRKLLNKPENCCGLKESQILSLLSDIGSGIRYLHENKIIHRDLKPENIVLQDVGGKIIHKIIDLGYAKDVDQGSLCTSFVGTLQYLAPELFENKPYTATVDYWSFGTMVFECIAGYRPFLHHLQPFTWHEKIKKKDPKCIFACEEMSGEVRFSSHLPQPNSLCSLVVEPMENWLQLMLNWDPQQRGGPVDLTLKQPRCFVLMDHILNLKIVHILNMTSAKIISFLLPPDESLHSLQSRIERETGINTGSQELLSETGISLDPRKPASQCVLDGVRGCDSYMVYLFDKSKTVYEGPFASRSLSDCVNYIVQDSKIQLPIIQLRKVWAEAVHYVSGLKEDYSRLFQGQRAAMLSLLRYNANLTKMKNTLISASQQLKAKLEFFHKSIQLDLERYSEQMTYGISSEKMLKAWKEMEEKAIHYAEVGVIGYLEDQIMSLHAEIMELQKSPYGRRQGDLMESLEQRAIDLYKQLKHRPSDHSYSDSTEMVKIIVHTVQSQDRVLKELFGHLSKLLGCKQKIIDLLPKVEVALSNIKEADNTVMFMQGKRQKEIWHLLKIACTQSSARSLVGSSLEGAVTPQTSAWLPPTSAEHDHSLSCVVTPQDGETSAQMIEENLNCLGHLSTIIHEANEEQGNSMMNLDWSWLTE

[7] = target: T3, Inhibitor of nuclear factor kappa-B kinase subunit alpha (Homo sapiens); conditions: at 10 µM
[8] = target: T4, Inhibitor of nuclear factor kappa-B kinase subunit beta (Homo sapiens) (UniProt O14920); conditions: at 10 µM
T4 sequence (whole entry): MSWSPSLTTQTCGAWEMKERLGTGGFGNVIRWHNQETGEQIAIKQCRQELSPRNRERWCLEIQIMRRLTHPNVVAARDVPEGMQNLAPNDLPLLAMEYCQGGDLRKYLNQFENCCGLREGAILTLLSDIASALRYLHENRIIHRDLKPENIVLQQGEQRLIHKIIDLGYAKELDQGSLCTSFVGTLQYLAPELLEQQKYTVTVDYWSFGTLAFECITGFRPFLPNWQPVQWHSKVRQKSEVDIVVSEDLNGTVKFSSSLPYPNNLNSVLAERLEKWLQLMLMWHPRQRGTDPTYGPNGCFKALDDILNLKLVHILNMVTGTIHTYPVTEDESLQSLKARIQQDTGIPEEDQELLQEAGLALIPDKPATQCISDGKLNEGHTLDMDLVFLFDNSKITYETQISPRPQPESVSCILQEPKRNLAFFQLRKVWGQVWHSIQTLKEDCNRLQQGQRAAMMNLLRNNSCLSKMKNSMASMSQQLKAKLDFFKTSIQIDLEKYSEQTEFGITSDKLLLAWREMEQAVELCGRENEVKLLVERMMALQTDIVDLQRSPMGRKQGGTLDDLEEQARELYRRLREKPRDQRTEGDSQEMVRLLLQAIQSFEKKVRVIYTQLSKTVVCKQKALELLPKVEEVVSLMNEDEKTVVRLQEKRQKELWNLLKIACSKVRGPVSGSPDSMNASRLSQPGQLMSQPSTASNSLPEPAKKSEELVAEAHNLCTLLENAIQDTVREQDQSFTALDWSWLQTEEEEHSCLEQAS

[9] = target: Insulin receptor (Homo sapiens) (UniProt P06213); conditions: at 1 µM
[10] = target: Insulin receptor (Homo sapiens) (UniProt P06213); conditions: at 10 µM
[11] = target: Insulin receptor (Homo sapiens) (UniProt P06213); conditions: at 1 µM; remark: listed apart in the source
[12] = target: Insulin receptor (Homo sapiens) (UniProt P06213); conditions: at 10 µM; remark: listed apart in the source
[13] = target: Interleukin-1 receptor-associated kinase 1 (Homo sapiens) (UniProt P51617); conditions: at 1 µM
[14] = target: Interleukin-1 receptor-associated kinase 1 (Homo sapiens) (UniProt P51617); conditions: at 10 µM
[15] = target: T5, Interleukin-1 receptor-associated kinase 4 (Homo sapiens) (UniProt Q9NWZ3); conditions: at 1 µM
T5 sequence (whole entry): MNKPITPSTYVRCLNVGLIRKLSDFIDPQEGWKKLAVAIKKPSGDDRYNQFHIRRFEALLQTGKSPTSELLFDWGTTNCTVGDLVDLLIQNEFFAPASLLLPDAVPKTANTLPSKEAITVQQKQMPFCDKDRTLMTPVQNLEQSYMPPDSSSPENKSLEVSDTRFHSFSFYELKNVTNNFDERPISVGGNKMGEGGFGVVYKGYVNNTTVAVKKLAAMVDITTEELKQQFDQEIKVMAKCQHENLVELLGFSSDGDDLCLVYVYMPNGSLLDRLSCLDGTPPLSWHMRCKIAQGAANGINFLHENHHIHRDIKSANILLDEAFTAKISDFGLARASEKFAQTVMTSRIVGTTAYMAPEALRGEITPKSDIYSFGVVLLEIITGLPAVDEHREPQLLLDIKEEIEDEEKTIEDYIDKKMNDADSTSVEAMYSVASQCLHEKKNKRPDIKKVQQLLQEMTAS

[16] = target: Insulin receptor-related protein (Homo sapiens) (UniProt P14616); conditions: at 1 µM
[17] = target: Insulin receptor-related protein (Homo sapiens) (UniProt P14616); conditions: at 10 µM
[18] = target: T6, Tyrosine-protein kinase ITK/TSK (Homo sapiens) (UniProt Q08881); conditions: at 1 µM
T6 sequence (whole entry): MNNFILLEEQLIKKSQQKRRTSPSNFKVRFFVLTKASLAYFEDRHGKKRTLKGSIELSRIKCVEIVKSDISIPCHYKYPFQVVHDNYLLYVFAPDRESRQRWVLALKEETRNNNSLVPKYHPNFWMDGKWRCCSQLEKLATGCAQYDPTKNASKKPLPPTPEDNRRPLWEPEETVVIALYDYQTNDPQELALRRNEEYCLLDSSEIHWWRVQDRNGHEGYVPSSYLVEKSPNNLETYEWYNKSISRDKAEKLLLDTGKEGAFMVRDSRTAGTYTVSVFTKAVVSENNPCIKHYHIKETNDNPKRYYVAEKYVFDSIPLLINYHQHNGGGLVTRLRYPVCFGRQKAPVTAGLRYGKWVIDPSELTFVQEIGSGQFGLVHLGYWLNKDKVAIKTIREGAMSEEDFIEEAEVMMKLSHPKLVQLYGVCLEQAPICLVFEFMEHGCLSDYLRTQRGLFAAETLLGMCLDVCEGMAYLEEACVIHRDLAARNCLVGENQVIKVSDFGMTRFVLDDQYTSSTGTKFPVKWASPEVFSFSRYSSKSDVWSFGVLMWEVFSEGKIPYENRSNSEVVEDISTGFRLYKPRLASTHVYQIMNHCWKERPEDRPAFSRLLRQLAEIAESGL

[19] = target: T4, Inhibitor of nuclear factor kappa-B kinase subunit beta (Homo sapiens); conditions: at 1 µM
[20] = target: T5, Interleukin-1 receptor-associated kinase 4 (Homo sapiens); conditions: at 10 µM

Sequence of Insulin receptor-related protein (Homo sapiens) (P14616 27-742 limits assumed): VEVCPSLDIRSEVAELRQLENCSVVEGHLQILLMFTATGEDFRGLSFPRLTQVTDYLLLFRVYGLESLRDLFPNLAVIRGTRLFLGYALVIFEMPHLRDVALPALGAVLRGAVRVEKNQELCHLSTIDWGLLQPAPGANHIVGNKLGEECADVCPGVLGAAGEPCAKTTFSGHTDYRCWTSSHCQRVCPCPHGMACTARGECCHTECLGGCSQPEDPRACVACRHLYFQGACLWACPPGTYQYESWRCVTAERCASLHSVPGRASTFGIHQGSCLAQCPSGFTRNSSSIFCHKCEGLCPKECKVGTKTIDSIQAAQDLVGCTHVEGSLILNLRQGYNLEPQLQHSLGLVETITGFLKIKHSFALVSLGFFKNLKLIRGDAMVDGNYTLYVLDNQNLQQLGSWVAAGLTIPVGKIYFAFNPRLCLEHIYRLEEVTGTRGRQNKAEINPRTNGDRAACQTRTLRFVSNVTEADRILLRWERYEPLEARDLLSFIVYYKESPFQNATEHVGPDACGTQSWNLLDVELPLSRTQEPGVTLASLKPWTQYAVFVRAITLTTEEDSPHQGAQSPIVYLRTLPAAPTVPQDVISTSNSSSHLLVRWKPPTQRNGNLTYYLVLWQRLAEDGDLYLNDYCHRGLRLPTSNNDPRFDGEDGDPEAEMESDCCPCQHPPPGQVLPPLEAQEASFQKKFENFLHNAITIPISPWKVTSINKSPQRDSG
Sequence of Insulin receptor-related protein (Homo sapiens) (P14616 747-1297 limits assumed): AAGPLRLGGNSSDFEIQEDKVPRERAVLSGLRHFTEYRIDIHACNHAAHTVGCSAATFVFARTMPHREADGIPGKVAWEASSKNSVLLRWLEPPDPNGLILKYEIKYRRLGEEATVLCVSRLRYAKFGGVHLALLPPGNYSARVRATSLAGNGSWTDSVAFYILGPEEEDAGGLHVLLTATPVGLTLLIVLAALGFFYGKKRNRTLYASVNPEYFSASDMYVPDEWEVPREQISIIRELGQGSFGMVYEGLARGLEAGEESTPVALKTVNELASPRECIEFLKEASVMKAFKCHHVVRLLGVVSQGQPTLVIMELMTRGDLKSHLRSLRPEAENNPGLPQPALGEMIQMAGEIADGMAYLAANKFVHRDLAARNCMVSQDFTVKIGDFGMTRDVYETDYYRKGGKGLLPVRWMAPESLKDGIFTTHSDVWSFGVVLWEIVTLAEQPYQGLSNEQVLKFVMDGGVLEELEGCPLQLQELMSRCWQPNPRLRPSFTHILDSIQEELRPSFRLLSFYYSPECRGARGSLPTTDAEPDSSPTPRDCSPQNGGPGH
Sequence of Interleukin-1 receptor-associated kinase 1 (Homo sapiens) (P51617 whole entry, looked up): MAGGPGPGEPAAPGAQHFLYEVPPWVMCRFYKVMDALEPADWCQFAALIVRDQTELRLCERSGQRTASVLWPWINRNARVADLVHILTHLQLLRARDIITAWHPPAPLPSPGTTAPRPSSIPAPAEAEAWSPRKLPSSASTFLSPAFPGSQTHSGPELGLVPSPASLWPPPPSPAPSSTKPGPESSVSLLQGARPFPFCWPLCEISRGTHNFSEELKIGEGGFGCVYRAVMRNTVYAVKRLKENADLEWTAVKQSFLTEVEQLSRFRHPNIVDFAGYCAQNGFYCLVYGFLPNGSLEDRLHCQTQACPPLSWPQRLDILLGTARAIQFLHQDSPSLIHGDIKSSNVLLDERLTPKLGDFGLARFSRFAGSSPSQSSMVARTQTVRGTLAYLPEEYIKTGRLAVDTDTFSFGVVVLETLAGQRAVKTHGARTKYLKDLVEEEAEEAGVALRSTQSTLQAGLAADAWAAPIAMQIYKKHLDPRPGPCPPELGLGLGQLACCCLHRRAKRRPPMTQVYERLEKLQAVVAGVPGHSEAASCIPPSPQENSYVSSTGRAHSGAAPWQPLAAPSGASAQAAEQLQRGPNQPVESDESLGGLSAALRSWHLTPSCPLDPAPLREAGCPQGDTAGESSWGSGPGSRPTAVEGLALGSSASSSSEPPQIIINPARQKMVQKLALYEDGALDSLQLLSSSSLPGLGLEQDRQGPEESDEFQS
Sequence of Insulin-like growth factor 1 receptor (Homo sapiens) (P08069 31-736 limits assumed): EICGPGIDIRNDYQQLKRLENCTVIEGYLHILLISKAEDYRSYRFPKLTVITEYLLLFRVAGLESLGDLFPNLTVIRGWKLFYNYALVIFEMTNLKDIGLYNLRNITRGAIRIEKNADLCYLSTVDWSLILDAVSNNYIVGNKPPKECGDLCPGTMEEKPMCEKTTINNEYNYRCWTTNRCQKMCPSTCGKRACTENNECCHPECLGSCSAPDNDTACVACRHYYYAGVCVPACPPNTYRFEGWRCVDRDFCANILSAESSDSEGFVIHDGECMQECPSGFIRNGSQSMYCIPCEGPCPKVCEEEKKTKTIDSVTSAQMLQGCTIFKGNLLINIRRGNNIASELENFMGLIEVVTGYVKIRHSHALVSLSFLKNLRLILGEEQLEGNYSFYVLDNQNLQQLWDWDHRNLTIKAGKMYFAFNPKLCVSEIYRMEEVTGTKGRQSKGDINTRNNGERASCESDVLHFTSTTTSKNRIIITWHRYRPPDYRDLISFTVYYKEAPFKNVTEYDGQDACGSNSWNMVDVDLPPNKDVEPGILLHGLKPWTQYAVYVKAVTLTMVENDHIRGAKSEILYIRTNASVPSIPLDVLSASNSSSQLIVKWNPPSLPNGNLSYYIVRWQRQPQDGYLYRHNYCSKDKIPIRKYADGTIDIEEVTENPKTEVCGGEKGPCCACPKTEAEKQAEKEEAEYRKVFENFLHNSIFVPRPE
Sequence of Insulin-like growth factor 1 receptor (Homo sapiens) (P08069 741-1367 limits assumed): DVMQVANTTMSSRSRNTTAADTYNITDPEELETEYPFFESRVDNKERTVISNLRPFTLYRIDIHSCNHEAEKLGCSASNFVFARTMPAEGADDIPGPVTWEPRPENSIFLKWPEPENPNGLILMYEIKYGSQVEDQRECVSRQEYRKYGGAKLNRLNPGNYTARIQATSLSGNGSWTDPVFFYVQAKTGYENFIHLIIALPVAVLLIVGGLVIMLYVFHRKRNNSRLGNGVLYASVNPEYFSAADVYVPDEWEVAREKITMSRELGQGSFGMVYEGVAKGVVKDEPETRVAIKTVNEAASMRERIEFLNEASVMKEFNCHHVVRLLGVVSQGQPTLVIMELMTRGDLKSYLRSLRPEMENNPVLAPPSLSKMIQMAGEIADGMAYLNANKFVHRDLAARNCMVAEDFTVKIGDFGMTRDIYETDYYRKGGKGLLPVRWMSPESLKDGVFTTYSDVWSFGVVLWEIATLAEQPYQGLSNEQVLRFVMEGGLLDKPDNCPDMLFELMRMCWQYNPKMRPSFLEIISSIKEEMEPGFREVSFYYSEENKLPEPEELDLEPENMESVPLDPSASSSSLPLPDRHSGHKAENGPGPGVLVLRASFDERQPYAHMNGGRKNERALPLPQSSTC
Sequence of Insulin receptor (Homo sapiens) (P06213 28-758 limits assumed): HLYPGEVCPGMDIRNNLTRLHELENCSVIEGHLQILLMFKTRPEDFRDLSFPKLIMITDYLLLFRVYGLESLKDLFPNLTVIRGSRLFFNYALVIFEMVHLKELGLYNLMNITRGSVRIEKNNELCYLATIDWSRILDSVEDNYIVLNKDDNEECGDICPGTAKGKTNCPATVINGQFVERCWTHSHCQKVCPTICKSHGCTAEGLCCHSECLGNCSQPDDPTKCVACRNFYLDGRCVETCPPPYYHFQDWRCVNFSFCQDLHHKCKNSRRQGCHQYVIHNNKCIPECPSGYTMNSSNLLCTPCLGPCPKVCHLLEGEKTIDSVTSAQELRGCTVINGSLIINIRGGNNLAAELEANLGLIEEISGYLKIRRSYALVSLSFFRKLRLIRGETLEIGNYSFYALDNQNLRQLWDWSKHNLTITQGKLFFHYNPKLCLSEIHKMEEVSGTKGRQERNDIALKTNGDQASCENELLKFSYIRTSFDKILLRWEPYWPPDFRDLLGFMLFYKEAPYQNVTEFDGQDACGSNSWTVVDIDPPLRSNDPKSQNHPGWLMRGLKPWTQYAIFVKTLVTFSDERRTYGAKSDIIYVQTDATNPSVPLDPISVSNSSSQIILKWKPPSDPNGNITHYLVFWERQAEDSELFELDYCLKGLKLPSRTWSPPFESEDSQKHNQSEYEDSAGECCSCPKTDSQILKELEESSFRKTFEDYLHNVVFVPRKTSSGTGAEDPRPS
Sequence of Insulin receptor (Homo sapiens) (P06213 763-1382 limits assumed): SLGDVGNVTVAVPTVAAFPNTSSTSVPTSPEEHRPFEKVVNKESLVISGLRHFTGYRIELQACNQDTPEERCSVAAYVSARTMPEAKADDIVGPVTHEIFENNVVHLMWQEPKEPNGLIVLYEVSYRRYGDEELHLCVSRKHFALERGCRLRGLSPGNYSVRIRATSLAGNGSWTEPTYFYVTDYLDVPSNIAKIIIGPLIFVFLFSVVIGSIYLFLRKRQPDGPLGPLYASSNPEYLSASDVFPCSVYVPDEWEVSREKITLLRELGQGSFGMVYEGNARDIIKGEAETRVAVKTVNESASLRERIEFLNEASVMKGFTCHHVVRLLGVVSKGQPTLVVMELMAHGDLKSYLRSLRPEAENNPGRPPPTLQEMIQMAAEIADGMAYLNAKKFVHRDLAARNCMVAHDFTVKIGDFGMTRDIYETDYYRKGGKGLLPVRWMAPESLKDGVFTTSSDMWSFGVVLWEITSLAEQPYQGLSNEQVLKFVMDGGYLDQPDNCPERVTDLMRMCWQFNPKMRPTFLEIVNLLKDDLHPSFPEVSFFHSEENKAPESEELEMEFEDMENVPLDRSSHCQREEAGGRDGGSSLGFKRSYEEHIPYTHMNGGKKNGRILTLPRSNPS

SMILES | residual activity [1] [%] | residual activity [2] [%] | residual activity [3] [%] | residual activity [4] [%] | residual activity [5] [%] | residual activity [6] [%] | residual activity [7] [%] | residual activity [8] [%] | residual activity [9] [%] | residual activity [10] [%] | residual activity [11] [%] | residual activity [12] [%] | residual activity [13] [%] | residual activity [14] [%] | residual activity [15] [%] | residual activity [16] [%] | residual activity [17] [%] | residual activity [18] [%] | residual activity [19] [%] | residual activity [20] [%]
Nc1ncnc2c1c(-c1ccc(Oc3ccccc3)cc1)cn2C1CCCC1 | 54 | 76 | 72 | 100 | 58 | 104 | 103 | 91 | 96 | 109 | 90 | 50 | 83 | 74 | 94 | 114 | 15 | 58 | – | –
O=C(c1cc2cc(O)ccc2[nH]1)c1cc2cc(O)ccc2[nH]1 | 2 | 79 | 80 | – | – | 109 | 77 | 34 | – | – | – | – | 65 | 23 | 50 | – | 55 | 64 | 70 | 20
NC(=O)Nc1sc(-c2ccc(F)cc2)cc1C(N)=O | 6 | 75 | 74 | 65 | 19 | – | – | – | – | – | – | – | 84 | 49 | 46 | 69 | 3 | 22 | – | 9
